From PubChem BioAssay
Only some compounds are listed: those with a hit (about 11% of all), similar ones and a draw of the others.
FLuc inh – inhibitors of firefly (Photinus pyralis) luciferase | purified P. pyralis luciferase, luminescence, biochemical | Potency, µM (titrated, usually from 115 µM), most hits filed as inhibitors | actives 2.5% (n = 76,000) | AID 1347043; further: nearly all actives have a fitted effect of over 65% in size
Target sequence (P08659 whole entry, looked up): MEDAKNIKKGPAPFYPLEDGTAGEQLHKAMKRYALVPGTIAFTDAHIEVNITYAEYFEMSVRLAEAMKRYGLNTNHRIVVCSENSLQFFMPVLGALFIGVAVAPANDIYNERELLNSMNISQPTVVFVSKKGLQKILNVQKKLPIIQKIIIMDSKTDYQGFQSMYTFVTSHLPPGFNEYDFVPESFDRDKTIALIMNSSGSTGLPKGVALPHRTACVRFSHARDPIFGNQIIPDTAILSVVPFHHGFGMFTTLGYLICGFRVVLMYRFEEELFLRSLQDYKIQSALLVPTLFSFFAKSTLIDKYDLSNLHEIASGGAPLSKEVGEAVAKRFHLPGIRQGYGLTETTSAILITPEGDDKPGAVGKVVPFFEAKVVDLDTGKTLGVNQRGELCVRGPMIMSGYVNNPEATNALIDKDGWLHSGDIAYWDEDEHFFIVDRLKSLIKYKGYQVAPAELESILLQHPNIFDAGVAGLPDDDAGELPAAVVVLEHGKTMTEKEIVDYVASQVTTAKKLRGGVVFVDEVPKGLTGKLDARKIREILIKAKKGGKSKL
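Biochemical qHTS: compound (6-point titration) added to 10uM D-luciferin plus 10uM ATP in Tris acetate pH 7.5 buffer with Mg, Tween-20 and BSA, then purified enzyme at 10nM; light output imaged.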
hNpr1 antagonist – human Npr1 receptor antagonism; P16066; HEK293 hNpr1 GloSensor cGMP, ANP-stimulated luminescence; Potency, µM (top dose mostly 46.3 µM), usual class: inhibitors; actives 1.6% (n = 76,000); AID 1347048; calls by dose curve; further: nearly all actives have a fitted effect of over 60% in size
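Compound pre-incubated 30 min at room temperature on GloSensor-loaded HEK293 cells stably carrying hNpr1 and the pGS-40F cGMP biosensor. Stimulation uses hNppA at 0.1 nM final; luminescence is taken at baseline and 20 min post-agonist.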
HEK cytotox – cytotoxic compounds in HEK 293 cells; HEK 293 viability, ATP luminescence (CellTiter-Glo), 48-72 h; AID 1345083; actives 6.6% (n = 94,000); Potency, µM (series often up to 115 µM), actives largely listed as inhibitors; further: nearly all actives have a fitted effect of over 60% in size
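ATP-coupled CellTiter-Glo luminescence served as viability read-out, recorded 10 min after reagent addition at room temperature. HEK 293 cells, 250 cells/well, had been incubated with pintool-transferred compound for 48 or 72 hr at 37 degree Celsius.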
NIH3T3 tox – NIH 3T3 cell cytotoxicity; NIH 3T3 viability, CellTiter-Glo ATP luminescence, 48-72 h; Potency, µM (highest dose often 96.7 µM), hits mostly inhibitors; actives 4.3% (n = 94,000); AID 1345082; further: nearly all actives have a fitted effect of over 55% in size
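Luminescent ATP readout (CellTiter-Glo, 10 min RT) after 48 or 72 hr compound exposure of NIH 3T3 cells seeded at 400 cells/well in 1536-well format; quantitative HTS.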
A number is an active result; 0 = inactive; ? = inconclusive; - = no result given. Unless noted, the call rests on the fitted dose curve; in most records, active means well fitted curve in the direction sought with a large enough effect; inconclusive means small, poorly fitted or top-dose-only effect, or another doubt; inactive means no such curve, though single readings can be large; an effect the other way counts as inactive or inconclusive.

SMILES	FLuc inh	hNpr1 antagonist	HEK cytotox	NIH3T3 tox
CCOc1ccccc1C(=O)NC1CCN(c2cc(-c3ccc(Cl)cc3)[nH]n2)C1 (centres undefined)	0	0	35.5µM	?
Cc1ccc(CN2CCc3nc(C4CC4)nc(-c4ccc(O)cc4)c3CC2)cc1	0	0	?	?
COc1ccccc1Cn1c(-c2ccc(Cl)cc2)nc(C)c(CCO)c1=O	0	0	32µM	?
Cc1ccc(C(=O)N2CCN(c3nnc4cccc(C)n34)CC2)cc1F	0	0	0	0
CNC(=O)CCn1ncc2cc(OCc3ccccc3-c3cccc(CO)c3)ccc21	16µM	?	79µM	?
O=C(c1cc2n(n1)CC(c1ccc(Cl)cc1)OC2)N1CCN(c2ccccc2Cl)CC1 (centres undefined)	0	0	28.2µM	?
O=C(c1ccco1)N1CCCn2cc(-c3ccccc3F)nc21	0	0	0	0
COc1cccc(-c2cn3cc(C(=O)NCC(C)C)nc3s2)c1	-	-	22.4µM	?
COc1ccccc1-c1cccc(CN)c1	-	-	100µM	126µM
O=C(CNC(=O)c1cccc(-c2ccc(C(F)(F)F)cc2)c1)NCc1cccc(Cl)c1	-	-	28µM	?
CCCc1ncncc1C(=O)N1CCCC(CCc2ccc(F)cc2)C1 (centres undefined)	0	0	?	?
Cc1cn2nc(C(=O)NCc3ccco3)cc2c(=O)[nH]1	?	0	0	0
CN(C)CCNC(=O)Cc1c[nH]c2ncc(-c3ccccc3)cc12	0	0	112µM	?
Cc1ccc(-c2c(C(=O)N3CCOCC3)nc3sccn23)cc1	-	-	0	0
CCn1ccc(C(=O)N2c3ccccc3CC2c2nc(C(C)C)no2)n1 (centres undefined)	40µM	0	?	0
Cc1noc(-c2ccc(OC3CN(C(=O)CC4CCCC4)C3)cc2)n1	0	?	32µM	?
COc1ccc(-c2[nH]nc3ncc(-c4ccccc4OC)nc23)c(C)c1	0	0	89.1µM	?
CC(C)C(=O)NC1CCCN(c2ccnc3ccnn23)C1 (centres undefined)	-	-	0	0
CN(C)C(=O)C1CCN(c2nccc(Nc3ccccc3F)n2)CC1	-	-	0	?
COc1cccc(Nc2ncc3c(n2)C(C)(C(=O)NC2CCN(C)CC2)CC3)c1 (centres undefined)	0	0	89µM	?
COc1ccc(-n2nc3n(c2=O)CCN(Cc2cccnc2)C3)cc1	-	-	0	?
Cc1ccc(NC(=O)Nc2ccccc2)c(=O)n1CC(=O)NCCN1CCCCC1	0	0	0	0
O=C(NCc1cccc(F)c1)C1CCN(C(=O)c2ncn3c2COC(c2ccccc2)C3)CC1 (centres undefined)	5µM	0	?	0
COc1ccc(C(=O)N2CCc3ccc(C(=O)NC4CCCCC4)cc32)cc1	0	0	?	?
O=C(CC1CCCC1)N1CC[C@@H]2COCCN(Cc3ccccc3)[C@@H]2C1	0	0	79.4µM	0
SMILES	FLuc inh	hNpr1 antagonist	HEK cytotox	NIH3T3 tox
O=C(c1cccs1)N1CCCn2cc(-c3ccccc3F)nc21	22µM	0	?	0
COc1ccc(Cn2c(=O)c(C(=O)NCCc3ccc(Cl)cc3)nc3cccnc32)cc1	-	-	0	0
O=C(NC1CC1)c1nc2cccnc2n(CCc2ccccc2)c1=O	-	-	56.2µM	0
O=C(NCc1cccs1)c1nc2sccn2c1-c1ccncc1	-	-	89.1µM	?
COc1cccc(S(=O)(=O)N2C[C@@H](F)C[C@H]2C(=O)N2CCCCC2)c1	0	0	0	0
COc1cccc(CC(=O)N2CCC3(CC2)OC(=O)N(Cc2csc(C)n2)C3(C)c2ccccc2)c1 (centres undefined)	0	0	0	7.1µM
Cc1ccc(Cl)cc1NC(=O)Nc1cccc(-c2ccc(N3CCOCC3)nn2)c1	1µM	0	?	0
